# From PubChem
# HSF1 inhib: HSF1 inhibition | NIH3T3-HGL HSE-luciferase, MG132-induced, luminescence 8 h; stronger effect = lower value | activity change, negative = inhibition, % at 7.5 µM (by protocol) | 0.77% of 300,000 active | AID 2098;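 active means more than half of replicate wells show activity change below -50%, luminescence cut by over half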;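 further: luciferase reports HSF-1 transcriptional activity via heat shock element; 0% = median of DMSO wells and -100% = zero luminescence signal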
# AI-2 QS modul: modulators of Vibrio harveyi AI-2 quorum sensing system; 0.4% of 300,000 active; Vibrio harveyi JMH597 AI-2 luminescence/OD600 ratio, 9 h; stronger effect = lower value; strain lacks LuxN and CqsS sensors; 0 = neutral-control median; activity change, % at 7.5 µM; AID 2094; in the data active means activity change below about -75%, passing the limit was not always enough;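 further: luminescence divided by OD600 gain over 9 h not by final OD600 alone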
# SMARCA2 activ: SMARCA2 function activation, primary screen | AID 652017 | activation, % at 9.1 µM | MG213 cells, MMTV-luciferase reporter, dexamethasone, overnight | 1% of 370,000 active; in the data active means activation above about 7.8%;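 further: 0% = vehicle wells and 100% = reference activator wells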
# PG9 binder: binds the HIV-1 gp120 antibody PG9; inhibition, % at 6.7 µM; AID 624416; TR-FRET gp120-PG9 antibody binding; 0.43% of 360,000 active; in the data active means inhibition above about 8.5%
# HSP90 inh: HSP90 refolding inhibition in rabbit reticulocyte lysate | luciferase refolding luminescence, 3 h | inhibition, % at 5.6 µM | 0.91% of 290,000 active;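 active means inhibition above the screen-wide mean plus 3 SD, computed separately per campaign, cut at about 16% in these data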;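 further: 0% = DMSO wells and 100% = 60 µM geldanamycin wells; inhibitors lower the luminescence because luciferase stays unfolded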
# FXN GAA850 act: increases GAA850 frataxin promoter reporter activity; HEK293 lucGAA850 FXN promoter luciferase reporter, 24 h; percent of 10 µM SAHA response; activation, % at 6 µM; 0.56% of 360,000 active;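 active means activation above the average of all compounds screened plus 3 SD, cutoff fixed separately per campaign, cut at about 7.5% in these data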;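 further: 0% = DMSO wells and 100% = 10 µM SAHA wells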
# * marks the source's active call; other numbers are inactive results; · = no result shown; ! = not confirmed by another sample. The list is not random: actives were taken first. Their share in the collection is about 3.4%.
SMILES,HSF1 inhib,AI-2 QS modul,SMARCA2 activ,PG9 binder,HSP90 inh,FXN GAA850 act
COCCCn1c(-c2ccco2)nc2ccccc2c1=O,-67.9*,38.4,1.8,-0.1,7.8,1.3
Cc1cc(C)cc(SCc2noc(C(=O)NCc3ccccc3)c2C(=O)NCc2ccccc2)c1,-60.0*,10.1,1.1,-0.2,·,-0.2
COc1cc(-c2nn3c(C4CCCCC4)nnc3s2)cc(OC)c1OC,-9.2,21.0,-1.0,1.7,0.2,-0.1
Cc1cc(NC(=O)Cc2cn(C)c3ccccc23)ccc1Oc1cccnc1,·,·,-2.7,-0.6,·,·
CCCC(=O)Nc1cccc(NC(=O)c2cccc([N+](=O)[O-])c2C)c1,-70.8*,37.6,-3.4,0.0,3.3,-0.7
Cc1ccc(S(=O)(=O)Nc2ccc3c(c2)OCCO3)cc1,-2.5,27.2,-5.7,-1.2,1.9,0.1
COC(=O)c1ccc(CNC(=O)C(NC(=O)c2ccco2)C(C)C)cc1 (stereo not drawn),-58.3*,17.2,-4.1,1.0,-5.7,-0.3
CC/C(=N\NS(=O)(=O)c1ccc(C)cc1)c1ccco1,-64.3*,17.3,-1.8,-2.9,-3.6,-0.6
COc1ccccc1NC(=O)c1ccc([N+](=O)[O-])o1,-85.6*,-87.3*,5.8,3.4,·,·
Brc1ccc(-c2noc(-c3ccccn3)n2)o1,23.2,11.7,3.4,-1.2,11.3,2.3
COCCN1Cc2cc(C(=O)OC)c3c(c2C1=O)c1ccccc1n3S(=O)(=O)c1ccc(OC)cc1,·,·,-0.7,1.2,·,·
CC(C)(C)NC(=O)C(c1ccc(C(F)(F)F)cc1)n1c(=O)c(-c2cc3ccccc3[nH]2)nc2ccccc21 (stereo not drawn),·,·,-1.7,1.4,·,·
CCN(C(=O)c1cc2c(=O)[nH]c3ccc(C)cc3c2s1)c1cccc(C)c1,1.8,2.3,-3.2,0.1,-4.0,-0.9
COc1cc(N2C(=O)C=CC2=O)c(OC)cc1Cl,-15.4,-91.6*,-4.4,-2.9,3.9,3.1
O=C(OCn1ncc(Cl)c(Cl)c1=O)c1ccc(C(F)(F)F)cc1,9.2,14.0,5.9,0.8,-1.2,4.5
OCCN(Cc1ccccc1)Cc1cccc(Cl)c1Cl,-80.0*,15.5,3.4,-1.2,3.4,1.5
Cc1ccc(-c2nc(NC(=O)c3nn(C)cc3[N+](=O)[O-])sc2C)cc1C,-83.9*,25.4,-10.5,-1.0,3.5,-0.2
COc1ccc(C(=O)N[C@H](C(=O)NC2CCCCC2)C(C)C)cc1,·,·,0.0,-0.1,·,0.7
Cc1ccnc(NC(=O)/C=C/c2ccccc2[N+](=O)[O-])c1,28.6,19.8,5.7,0.5,1.7,·
O=C(Nc1nc2ncccn2c1-c1ccc(F)cc1)c1ccccc1,·,·,-2.7,·,·,·
Cc1ccc(OCCOc2ccc(Cl)cc2Cl)c([N+](=O)[O-])n1,32.2,22.7,-0.4,-1.2,-1.9,4.8
O=C(CSc1nc2ccccc2o1)NN=C/C=C/c1ccccc1,·,·,-3.7,·,·,·
Cc1ccc(N(CC2=NCCN2)c2cccc(O)c2)cc1,-71.8*!,9.9,0.4,0.1,-0.7,2.2
OCc1ccc(O)c2ncccc12,-53.7*,8.1,-2.5,-0.5,-2.8,-0.3
O=C(Cn1nnc(-c2ccncc2)n1)Nc1ccc(Oc2ccccc2)cc1,·,·,-5.2,·,·,·
SMILES,HSF1 inhib,AI-2 QS modul,SMARCA2 activ,PG9 binder,HSP90 inh,FXN GAA850 act
Cc1ccccc1NC(=O)CSc1nc(N)c(C#N)c(-c2cccs2)c1C#N,5.1,26.0,0.3,72.2*,-1.8,-2.2
O=S1(=O)c2ccc(Br)cc2OC[C@@H](Cc2ccccc2)N1Cc1cn(CCC2OCCCO2)nn1,·,·,-1.9,·,·,·
COc1cc(NC(=O)CSc2c3c(nc4ccccc24)CCC3)cc(OC)c1OC,31.3,0.4,-1.7,-2.0,0.3,-3.0
Clc1ccc(/C=N/Nc2ccccn2)cc1,11.7,13.6,1.8,-2.1,-0.4,5.7
Cc1nnc(NC2=NCCC2)o1,-9.2,12.2,-1.4,-1.9,2.2,-0.9
COc1ccccc1NC(=O)c1cc(N)cc(C(=O)Nc2ccccc2OC)c1,-5.0,7.1,-1.0,1.0,·,1.4
CCCC(=O)Nc1ccc(Cl)c(NC(=O)c2ccc([N+](=O)[O-])cc2Cl)c1,-63.7*,29.5,0.1,0.0,0.1,-1.6
CC(=O)O[C@H]1CC[C@]2(C)C3CC[C@]4(C)[C@@H]([C@H](C)/C=C/[C@H](C)C(C)C)CC[C@H]4[C@@]34C=C[C@]2(C1)N(C(=O)c1ccccc1)O4 (stereo partly drawn),·,·,-0.8,0.3,·,·
COc1ccc(C(=O)N2CCN(c3ncnc4c(-c5ccccc5)nsc34)CC2)cc1,-5.4,10.6,-2.4,-0.1,1.7,-1.1
